Values without a mark were called inactive. Results filed as inconclusive are left out. Calls of active or inactive are those of the source. Calls come from the whole dose curve; as a rule, active = well fitted curve in the direction sought with a large enough effect; inconclusive = small, poorly fitted or top-dose-only effect, or another doubt; inactive = no such curve, though single readings can be large; an effect the other way counts as inactive or inconclusive.

Test system in one assay: not listed separately
Briefly: Primary fluorescence-based thiol-reactive (MSTI) qHTS assay for identification of artifact compounds. (AID 1845221).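 Note: thiol-reactive compounds lower the probe fluorescence signal; nearly all actives have a fitted effect of over 65% in size.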 Particulars: MSTI thiol-reactivity probe, 1 h; series mostly up to 53.8 µM; activity change, negative = thiol reactive: at the top concentration. In short, it runs like this:
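Thiol-reactive compounds detected by quenching of 4 uM MSTI fluorescence (525/598 nm) after 1 h room-temperature dark incubation in PBS pH 7.4, 2% DMSO. qHTS titration; percent inhibition Hill-fitted against Acetyl-MSTI/MSTI controls.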
A general note: qHTS replaces the single test concentration by a dilution series.
Turning to `CCCNC(=O)NS(=O)(=O)c1ccc(Cl)cc1`, the “activity change, negative = thiol reactive” value (shortened to “activity change”) was -5.51%. Regarding `O=C(Nc1ccccc1-c1cn2c(CN3CCNCC3)csc2n1)c1cnc2ccccc2n1`, the “activity change” value was 220%. Still for that read-out and setting: the same measure for `O=c1cc(CN2CCOCC2)occ1OCCCCCSc1ccnc2cc(C(F)(F)F)ccc12`: 31.4%; for `O=C(O)CCc1nc(-c2ccccc2)c(-c2ccccc2)o1`: -1.25%. With `O=C(O)c1cc(-c2ccccc2)nc2ccccc12`, the “activity change” value was -19.7%.

The next assay concerns Nanoluciferase (engineered Oplophorus gracilirostris luciferase). Briefly: Primary Nanoluciferase (NLuc) qHTS assay for identification of artifact compounds. (AID 1845222).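 For activity, negative = inhibition: 0% = DMSO and -100% = no enzyme.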 Note: potency is the fitted concentration of half-maximal effect. Conditions: NLuc-conditioned medium, Nano-Glo luminescence, 5 min; series mostly up to 54.1 µM; activity, negative = inhibition: at the top concentration. In short, it runs like this: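 Diluted conditioned medium from NLuc-expressing S16 cells treated with compounds for 15 min at room temperature, then Nano-Glo substrate added; luminescence read after 5 min. Percent inhibition versus no-enzyme and DMSO controls fitted to 4-parameter Hill equation.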
`COc1cc(N2CCC(N3CCN(C)CC3)CC2)ccc1Nc1ncc(Cl)c(Nc2ccccc2S(=O)(=O)C(C)C)n1`: the “activity, negative = inhibition” value is 1.47%. Same read-out and setting: the same measure for `CC[C@]1(O)C[C@@H]2CN(CCc3c([nH]c4ccccc34)[C@@](C(=O)OC)(c3cc4c(cc3OC)N(C)[C@H]3[C@@](O)(C(=O)OC)[C@H](OC(C)=O)[C@]5(CC)C=CCN6CC[C@]43[C@@H]65)C2)C1`: 3.81%; for `CCn1c(C(=O)N(C2CC2)C2CC2)cc2c3c(ncn3C)c(Nc3cc(C)n(C)n3)nc21`: 4.19%; for `CCOC(=O)C1=C(N)Oc2ccc(Br)cc2C1C(C#N)C(=O)OCC` (stereo unspecified): -19.7%. For the compound `CN(C)CCC(c1ccccc1)c1ccccn1` (stereo unspecified), the “activity, negative = inhibition” value is -5.9%. On the same count and under the same terms, next, `CC(C)[C@H](CO)Nc1nc(Nc2ccc(C(=O)O)c(Cl)c2)c2ncn(C(C)C)c2n1`: -6.94% [at 25.7 µM]; `O=C(CCCCCCC(=O)Nc1ccccc1)NO`: -1%; `Cc1cccc(Nc2nc(-c3ccncc3)cs2)c1`: 1.16%. With `O=C(Nc1ccccc1-c1cn2c(CN3CCNCC3)csc2n1)c1cnc2ccccc2n1`, the “activity, negative = inhibition” value was -4.8%. Regarding `O=c1cc(CN2CCOCC2)occ1OCCCCCSc1ccnc2cc(C(F)(F)F)ccc12`, the “activity, negative = inhibition” value is -10.4%. Regarding `O=C(O)c1ccccc1C(=O)Nc1ccc(-c2ccccc2)cc1`, the Potency is 23.9 µM (active). Take `CO[C@H]1C=CO[C@@]2(C)Oc3c(C)c(O)c4c(O)c(c5c(c4c3C2=O)NC2(CCN(CC(C)C)CC2)N=5)=NC(=O)C(C)=CC=C[C@H](C)[C@H](O)[C@@H](C)[C@@H](O)[C@@H](C)[C@H](OC(C)=O)[C@H]1C`: the “activity, negative = inhibition” value is -19.9%.

For `COc1cc(N2CCC(N3CCN(C)CC3)CC2)ccc1Nc1ncnc(Nc2ccccc2S(=O)(=O)C(C)C)n1`, the “activity, negative = inhibition” value is 4.67%.

Regarding `COc1cc(Nc2ncc(F)c(Nc3ccc4c(n3)NC(=O)C(C)(C)O4)n2)cc(OC)c1OC`, the “activity, negative = inhibition” value was -3.66%. For `Cc1c(NC(=O)c2ccc(C(C)(C)C)cc2)cccc1-c1cn(C)c(=O)c(Nc2ccc(C(=O)N3CCOCC3)cc2)n1`, the “activity, negative = inhibition” value is -6.1%.

For `O=C(O)c1cc(-c2ccccc2)nc2ccccc12`, the “activity, negative = inhibition” value was -20.2%.

Test system in another assay: not listed separately
Put plainly: Primary redox qHTS assay for identification of artifact compounds. (AID 1845223).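 Note: 0% = DMSO and 100% = reference compound.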 Conditions: Amplex Red/HRP redox cycling with DTT, fluorescence; series mostly up to 53.8 µM; redox activity (% of DA3003): at the top concentration. A digest of the protocol:
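Amplex Red (25 uM) and HRP (250 mU/mL) in HBSS, with compounds for 15 min, then 250 uM DTT for 30 min, room temperature, dark. Fluorescence 525/598 nm read; normalized to DMSO and 10 uM DA3003; Hill fit.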
`CCn1c(C(=O)N(C2CC2)C2CC2)cc2c3c(ncn3C)c(Nc3cc(C)n(C)n3)nc21`: the “redox activity (% of DA3003)” value is -3.33%. Consider `CCOC(=O)C1=C(N)Oc2ccc(Br)cc2C1C(C#N)C(=O)OCC` (stereo unspecified), for which the result was inactive. As to `CN(C)CCC(c1ccccc1)c1ccccn1` (stereo unspecified), the “redox activity (% of DA3003)” value was -6.37%. For the compound `CC(C)[C@H](CO)Nc1nc(Nc2ccc(C(=O)O)c(Cl)c2)c2ncn(C(C)C)c2n1`, the “redox activity (% of DA3003)” value is 10.4% [at 25.6 µM]. On the same count and under the same terms, next, `O=C(CCCCCCC(=O)Nc1ccccc1)NO`: -5.62%; `CCCNC(=O)NS(=O)(=O)c1ccc(Cl)cc1`: -5.42%; `Cc1cccc(Nc2nc(-c3ccncc3)cs2)c1`: -3.95%. In the case of `O=C(Nc1ccccc1-c1cn2c(CN3CCNCC3)csc2n1)c1cnc2ccccc2n1`, the “redox activity (% of DA3003)” value was 18.3%. Take `O=C(O)c1ccccc1C(=O)Nc1ccc(-c2ccccc2)cc1`: the “redox activity (% of DA3003)” value was -3.83%. Same read-out and setting: the same measure for `CO[C@H]1C=CO[C@@]2(C)Oc3c(C)c(O)c4c(O)c(c5c(c4c3C2=O)NC2(CCN(CC(C)C)CC2)N=5)=NC(=O)C(C)=CC=C[C@H](C)[C@H](O)[C@@H](C)[C@@H](O)[C@@H](C)[C@H](OC(C)=O)[C@H]1C`: 15%. Turning to `O=C(O)CCc1nc(-c2ccccc2)c(-c2ccccc2)o1`, the “redox activity (% of DA3003)” value is 10.7%. Same read-out and setting: the same measure for `COc1cc(Nc2ncc(F)c(Nc3ccc4c(n3)NC(=O)C(C)(C)O4)n2)cc(OC)c1OC`: 0.729%; for `Cc1c(NC(=O)c2ccc(C(C)(C)C)cc2)cccc1-c1cn(C)c(=O)c(Nc2ccc(C(=O)N3CCOCC3)cc2)n1`: 4.01%.

In the case of `O=C(O)c1cc(-c2ccccc2)nc2ccccc12`, the “redox activity (% of DA3003)” value is -5.53%.

Test system in a further assay: not listed separately
Put plainly: Quantitative High-Throughput drug screen in 47 multiple myeloma cell lines against the NCATS MIPE library collection: FR4_PLB cell viability assay (AID 1918924; note: nearly all actives have a fitted effect of over 35% in size; note: potency is the fitted concentration of half-maximal effect;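 for viability (% of DMSO control): 100% = DMSO-treated cells and 0% = wells with media only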). Particulars: FR4_PLB myeloma cells viability, CellTiter-Glo ATP, 48 h; series mostly up to 45.8 µM; viability (% of DMSO control): at the top concentration. In short, it runs like this: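 Inhibition of cell viability is measured here. Each line was plated at 500 cells per well, treated with MIPE 4.0 drugs, kept 48 hours at 37C, then assayed for ATP content by CellTiter-Glo luminescence.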
(In general: In ATP-based viability assays light output follows the ATP content of the culture.)
On to `O=C(O)CCC1CCC(c2cc(F)ccc2F)(S(=O)(=O)c2ccc(Cl)cc2)CC1` (stereo unspecified), for which the “viability (% of DMSO control)” value is 108%. Same read-out and setting: the same measure for `Nc1ncnc2ccccc12`: 131%.

`Oc1ccc(C2=Cc3ccc(O)cc3OC2)cc1`: the Potency was 1.32 µM (active). Regarding `CCn1cc(C(=O)O)c(=O)c2ccc(C)nc21`, the “viability (% of DMSO control)” value is 115%.

For `CCNc1cc(NC2CCC(O)CC2)nc(Nc2ccc3c(ccn3Cc3ccccc3)c2)n1` (stereo unspecified), the Potency is 26.4 µM (active). On to `CCOC(=O)C1=C(N)Oc2ccc(Br)cc2C1C(C#N)C(=O)OCC` (stereo unspecified), for which the Potency is 20.9 µM (active).

With `CN1[C@@H]2CCC[C@@H]1CC(NC(=O)c1nn(C)c3ccccc13)C2` (stereo partly specified), the “viability (% of DMSO control)” value is 114%. As to `CO[C@H]1C(=O)[C@]2(C)[C@@H](OC)C[C@H]3OC[C@@]3(OC(C)=O)[C@H]2[C@H](OC(=O)c2ccccc2)[C@]2(O)C[C@H](OC(=O)[C@H](O)[C@@H](NC(=O)OC(C)(C)C)c3ccccc3)C(C)=C1C2(C)C`, the “viability (% of DMSO control)” value was 36.3%.

With `O=C(Nc1cc(Cl)cc2c1[nH]c1cnccc12)c1cccnc1`, the Potency was 1.87 µM (active). As for `CN1C[C@H]2c3ccccc3Oc3ccc(Cl)cc3[C@@H]2C1`, the “viability (% of DMSO control)” value was 98.7%.

In the case of `CC(C)(C)COc1ccc(-n2cc(C(=O)O)cn2)cc1C#N`, the “viability (% of DMSO control)” value is 127%.

As to `NS(=O)(=O)c1cccc2c1C(=O)c1cccc(O)c1C2=O`, the Potency is 0.935 µM (active). For the compound `O=C(CCCCCCC(=O)Nc1ccccc1)NO`, the Potency is 2.35 µM (active). Regarding `CC(C)(C(=O)NCC(F)(F)C(F)(F)F)C(=O)N[C@@H]1C(=O)Nc2ccccc2-c2ccccc21`, the “viability (% of DMSO control)” value is 116%. With `O=c1cc(-c2ccc(O)cc2)oc2cc(O)cc(O)c12`, the Potency was 23.5 µM (active). Turning to `O=C(Nc1ccccc1Br)N[C@@H]1CCN(c2ccc(C(F)(F)F)cn2)C1`, the “viability (% of DMSO control)” value is 101%.

On to `Cc1cccc(Nc2nc(-c3ccncc3)cs2)c1`, for which the Potency is 18.7 µM (active). Same read-out and setting: the same measure for `O=C(Nc1ccccc1-c1cn2c(CN3CCNCC3)csc2n1)c1cnc2ccccc2n1`: 9.35 µM (active). Same read-out and setting: the same measure for `O=C1C(Cl)=C(NCCN2CCOCC2)C(=O)c2ncccc21`: 6.62 µM (active). Regarding `c1ccc2c(Cc3c[nH]c4ccccc34)c[nH]c2c1`, the Potency is 20.9 µM (active).

As to `O=C(O)c1ccccc1C(=O)Nc1ccc(-c2ccccc2)cc1`, the “viability (% of DMSO control)” value was 120%. Consider `C[C@]12CCC3c4ccc(O)cc4CCC3C1CCC2=O` (stereo partly specified), for which the Potency was 1.87 µM (active). As for `COc1ccc(-c2coc3cc(O)cc(O)c3c2=O)cc1`, the “viability (% of DMSO control)” value was 105%.

Turning to `COc1cc(Nc2ncc(F)c(Nc3ccc4c(n3)NC(=O)C(C)(C)O4)n2)cc(OC)c1OC`, the Potency is 20.9 µM (active). On to `O=C(N[C@@H](c1ccccc1)[C@@H]1CCCCN1)c1cccc(C(F)(F)F)c1Cl`, for which the “viability (% of DMSO control)” value was 131%.

On to `Cc1c(NC(=O)c2ccc(C(C)(C)C)cc2)cccc1-c1cn(C)c(=O)c(Nc2ccc(C(=O)N3CCOCC3)cc2)n1`, for which the Potency was 23.5 µM (active).

These data come from PubChem BioAssay (NCATS).
